Results filed as inconclusive are left out. A number with no mark means an inactive call. The source made the active and inactive calls. Calls come from the whole dose curve; as a rule, active = well fitted cell-killing curve with a large enough effect; inconclusive = small, poorly fitted or top-dose-only effect, or effect the other way; inactive = no such curve, though single readings can be large or run the other way.
Potency is the fitted concentration of half-maximal effect.

The assay is described as follows: Viability qHTS for spleen associated tyrosine kinase inhibitor (SYKi) drug resistant MV4-11 cells (AID 1963824). Note: nearly all actives have a fitted effect of over 35% in size. The note with it: SYKi-resistant MV4-11 viability, CellTiter-Glo, 72 h; series mostly up to 45 µM; viability, % of control: at the top concentration. The procedure, abridged: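 SYK-inhibitor-resistant MV4-11 AML cells were seeded at 500 per well onto compound and cultured 72 hours (37 °C, 5% CO2). CellTiter-Glo was then added, and after 10 min at room temperature, luminescence gave viability.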
In general terms: Quantitative high-throughput screening tests each substance at several concentrations.
In the case of `C=C(C)[C@@]1(O)C[C@@]2(C)C(=CC1=O)CC[C@@H](O)[C@@H]2C`, the “viability, % of control” value is 78%.
On the same count and under the same terms, the result for `C=CC(C)(O)C(O)CC1C(C)(O)C(O)C(O)C2C(C)(C)CCCC21C` (stereo not given) reads 77.7%; that for `CC1(C)CC[C@]2(C(=O)O[C@@H]3O[C@H](CO)[C@@H](O)[C@H](O)[C@H]3O)CC[C@]3(C)C(=CCC4[C@@]5(C)C[C@@H](O)[C@H](O)[C@@](C)(CO)C5[C@H](O)C[C@]43C)C2C1` (stereo not given in full), 87.9% [at 17.3 µM].
Turning to `Cc1ccc(Cl)c(Nc2ccccc2C(=O)O)c1Cl`, the Potency is 15 µM (active).
As to `CC[C@H](C)[C@H](NC(=O)[C@H]([C@@H](C)CC)N(C)C(C)=O)C(=O)N[C@H](C(=O)N[C@@H](CC(C)C)C(=O)[C@@]1(C)CO1)[C@@H](C)O`, the Potency was 0.0073 µM (active).
Still for that read-out and setting: the result for `Cc1ncsc1-c1ccc([C@H](C)NC(=O)[C@@H]2C[C@@H](O)CN2C(=O)[C@@H](NC(=O)COCCCOCCNC(=O)C[C@@H]2N=C(c3ccc(Cl)cc3)c3c(sc(C)c3C)-n3c(C)nnc32)C(C)(C)C)cc1` reads 0.0023 µM (active).
Turning to `CC(C)n1nc(-c2ccc(NC(=O)Nc3cccc(C(F)(F)F)c3)cc2)c2c(N)ncnc21`, the “viability, % of control” value was 3.6%.
For `CCC(=O)O[C@]1(C(=O)CCl)[C@@H](C)C[C@H]2[C@@H]3C[C@H](F)C4=CC(=O)C=C[C@]4(C)[C@@]3(F)[C@@H](O)C[C@@]21C`, the Potency is 18.4 µM (active).
On the same count and under the same terms, the result for `CC1=CC2/C=C(\C)CCC3OC(C)(C)OC3CCC(=O)C23C(=O)NC(CC(C)C)C3C1C` (stereo not given) reads 7.96 µM (active); that for `Cc1cc(F)c(Nc2ncnc3cc(OCc4ccccc4)ccc23)cc1O`, 14.6 µM (active).
In the case of `C=C1C(OC(C)=O)[C@@]23CCC4[C@](C)(C(=O)O)CCC[C@@]4(C)[C@]2(O)CC[C@H]1C3` (stereo not given in full), the “viability, % of control” value is 80.2%.
With `C=C(C(=O)OC)[C@@H]1CC=C2C=CC(=O)[C@H](C)[C@@]2(C)C1`, the Potency is 18.4 µM (active).
`C[C@@H]1CCCN1CCc1cc2cc(-c3ccc(C#N)cc3)ccc2o1`: the Potency was 20.6 µM (active).
On the same count and under the same terms, the result for `O=C(O)/C=C/c1ccc(-c2ccc(O)c(C34CC5CC(CC(C5)C3)C4)c2)cc1` reads 0.103 µM (active).
On to `CC1(C)CC[C@]2(C(=O)O[C@@H]3O[C@H](CO)[C@@H](O)[C@H](O)[C@H]3O)CC[C@]3(C)C(=CCC4[C@@]5(C)CC[C@H](O[C@@H]6O[C@H](C(=O)O)[C@@H](O)[C@H](O)[C@H]6O)C(C)(C)C5CC[C@]43C)C2C1` (stereo not given in full), for which the viability, % of control was 98% [at 9.25 µM].
Same read-out and setting: as for `CC1=CC(=O)C(=C(C)C)CC2C1CCC2(C)O` (stereo not given), the figure is 89.9%.
With `Cc1ccc(-n2nc(C(C)(C)C)cc2NC(=O)Nc2cc(COc3cccnc3)[nH]n2)cc1`, the Potency is 0.146 µM (active).
As for `CC(=O)OC1C(C)C2C(OC3OC(CO)C(O)C(O)C3O)OC=C(C(=O)O)C2C1OC(=O)c1ccccc1` (stereo not given), the “viability, % of control” value was 110% [at 17.3 µM].
In the case of `O=Nc1c(-c2c(O)[nH]c3ccc(F)cc23)[nH]c2ccccc12`, the Potency is 0.058 µM (active).
The same measure, in the same setting: as for `COc1cc(/C=C2\CC[C@H]3COC[C@@H](c4cc(F)c(F)c(F)c4)N3C2=O)ccc1-n1cnc(C)c1`, the figure is 13 µM (active).
Take `C/C=C(\C)C(=O)O[C@H]1[C@@H](O[C@]2(COC(=O)CC(C)C)O[C@H](COC(=O)C(C)CC)[C@@H](OC(C)=O)[C@@H]2O)O[C@H](COC(C)=O)[C@@H](O)[C@@H]1O` (stereo not given in full): the “viability, % of control” value was 94.5% [at 17.3 µM].
With `NC(=O)N1CCC(CC(=O)N2CCC(C3c4ncc(Br)cc4CCc4cc(Cl)cc(Br)c43)CC2)CC1` (stereo not given), the Potency is 2.06 µM (active).
Still for that read-out and setting: as for `Cn1c(=O)c2c(ncn2Cc2ccc(C(C)(C)C)cc2)n(C)c1=O`, the figure is 1.16 µM (active); as for `COc1cc(N2CCN(C)CC2)ccc1Nc1ncc2c(n1)N(C)c1ccccc1C(=O)N2`, 13.2 µM (active).
`CC(=O)N1c2ccc(-c3ccc(C(=O)O)cc3)cc2C(Nc2ccc(Cl)cc2)CC1C` (stereo not given): the Potency was 0.0461 µM (active).
Take `COC1C2=C(COC2=O)C2(C)CCCC(C)(CO)C2C1OC(=O)c1ccccc1` (stereo not given): the “viability, % of control” value was 74.6% [at 17.3 µM].
`CC(=O)C1=C(O)C2c3c[nH]c4cccc(c34)CC2C(C)(C)N(C)C1=O` (stereo not given): the Potency was 23.1 µM (active).
On the same count and under the same terms, the result for `C=C1C(=O)O[C@@H]2C[C@@H](C)[C@]34C[C@]5(C(=O)O[C@H]6CC(C)=C([C@H](C)CCCO)[C@H](OC(=O)C(C)CC)[C@H]65)[C@@H](C(C)=C3C[C@@H]12)[C@H]4OC(C)=O` (stereo not given in full) reads 2.43 µM (active); that for `CC1OC2OC3C(OCC(O)C3O)OC(=O)C34CCC(C)(C)CC3C3=CCC5C6(C)CC(O)C(OC7OC(CO)C(O)C(O)C7OC7OCC(OC(=O)CC(C)(O)CC(=O)OC1C(OC1OCC(O)C(O)C1O)C2O)C(O)C7O)C(C)(CO)C6CCC5(C)C3(C)CC4O` (stereo not given), 1.78 µM (active).
Regarding `C=C1C[C@@]23CCC4[C@@](C)(CCC[C@@]4(C)C(=O)OC)C2CC[C@@H]1C3` (stereo not given in full), the Potency is 6.4 µM (active).
Turning to `CC(=O)c1c(O)cc(O[C@@H]2O[C@H](CO)[C@@H](O)[C@H](O)[C@H]2O)cc1O`, the “viability, % of control” value was 81.2%.
On to `O=C1Cc2c([nH]c3ccc(Br)cc23)-c2ccccc2N1`, for which the Potency was 5.8 µM (active).
The same measure, in the same setting: as for `COC(CCc1ccc(O)cc1)CC(=O)CCc1ccc(O)cc1` (stereo not given), the figure is 14.3 µM (active).
Consider `OC/C=C/c1ccc(O[C@@H]2O[C@H](CO)[C@@H](O)[C@H](O)[C@H]2O)cc1`, for which the “viability, % of control” value is 90.3%.
For `CCCCCC1CC1CC1CC1CCCCCCCC(=O)O` (stereo not given), the “viability, % of control” value was 92.5% [at 17.3 µM].
As for `CC1(CO)CC(O)[C@]2(C(=O)O)CCC34CC3(C=CC3[C@]5(C)C(CC[C@]34C)C(C)(CO)[C@@H](O)[C@H](O)[C@@H]5O)C2C1` (stereo not given in full), the Potency was 11.2 µM (active).
With `C=CC(C)(C)C12C=C(OC)C(=O)N3C(C(C)C)C(=O)NC31N(OC)c1ccccc12` (stereo not given), the Potency was 7.09 µM (active).
For the compound `CNc1ccc([N+](=O)[O-])c(Nc2ccc3[nH]ncc3c2)n1`, the Potency was 5.8 µM (active).
Same read-out and setting: as for `C[C@]12C=C[C@@]3(CCC4[C@](C)(CO)CCC[C@@]4(C)C3CC1)C2` (stereo not given in full), the figure is 9.2 µM (active).
Consider `COc1cc(CCCO)ccc1O[C@@H]1O[C@H](CO)[C@@H](O)[C@H](O)[C@H]1O`, for which the “viability, % of control” value is 108%.

These data come from PubChem BioAssay (NCATS).
